# In all, about 2,100 compounds went through this assay and about 1,100 (52%) were called active. Another 29% or so got no clear call; they are omitted. Calls come from the whole dose curve; as a rule, active = well fitted inhibition curve with a large enough effect; inconclusive = small, poorly fitted or top-dose-only effect; inactive = no such curve, though single readings can be large or run the other way. The set was probably picked from earlier hits. This is one part of the list.
# Molecular target: DNA dC->dU-editing enzyme APOBEC-3F (Homo sapiens) (UniProt Q8IUX4)
# Sequence (Q8IUX4 whole entry, looked up): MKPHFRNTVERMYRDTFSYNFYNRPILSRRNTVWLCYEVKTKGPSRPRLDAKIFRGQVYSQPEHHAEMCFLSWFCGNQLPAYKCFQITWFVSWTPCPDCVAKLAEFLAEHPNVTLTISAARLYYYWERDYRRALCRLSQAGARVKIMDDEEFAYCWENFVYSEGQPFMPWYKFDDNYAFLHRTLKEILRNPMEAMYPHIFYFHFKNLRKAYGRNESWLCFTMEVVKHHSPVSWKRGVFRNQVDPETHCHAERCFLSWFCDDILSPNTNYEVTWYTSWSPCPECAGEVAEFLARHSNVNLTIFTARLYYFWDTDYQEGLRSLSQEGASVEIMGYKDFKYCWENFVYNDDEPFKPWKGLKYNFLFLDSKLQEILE
# Experiment: qHTS for inhibitors of Vif-A3F interactions: Cherry picks counterscreen; note: nearly all actives have a fitted effect of over 65% in size
# Details: HeLa A3F-eYFP/Vif cells, eYFP fluorescence, 24 h; series mostly up to 46.1 µM; activity, negative = inhibitor: at the top concentration
# Outline: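 Rescue of Vif-driven A3F-eYFP degradation read as cellular eYFP fluorescence after 24 h compound exposure (several concentrations) in stable HeLa cells; MG132 (2 mM stock) as positive control.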
# % is set by controls: 0 for no effect and ±100 for the full control effect; potency is the fitted concentration of half-maximal effect.
SMILES,"activity, negative = inhibitor",Potency
CCOC(=O)c1cc(-c2ccccc2)sc1NC(=S)Nc1cc(C)ccn1,–,18.4 µM (active)
O=C(Nc1ccccc1OC(=O)c1ccccc1)c1ccccc1,–,15.8 µM (active)
CN(C)c1ccc(/C=C/c2cnnc3ccccc23)cc1,–,20.6 µM (active)
S=C(NN=Cc1ccccn1)Nc1ccccn1,13.5% (inactive),–
CCN(CC)c1ccc2cc(-c3nnc(-c4ccccc4)o3)c(=O)oc2c1,–,0.112 µM (active)
NC(=O)CSc1nc2c(sc3ccccc32)c(=O)n1CCCC(=O)NCC1CCCO1 (stereo unspecified),-9.59% (inactive),–
COc1cccc(C(=O)N/N=C/C(Br)=C/c2ccccc2)c1,–,2.8 µM (active)
CCN(CC)c1ccc(/C=C/c2cc(-c3ccccc3)c3ccccc3n2)cc1,–,7.04 µM (active)
CN(C)c1ccc(/C=C2\Cc3ccccc3C2=O)cc1,–,2.91 µM (active)
COc1ccccc1-c1cc(NC=O)c2ncc(-c3cccc(C(=O)N(C)C)c3)n2c1,–,14 µM (active)
O=C(NC1CC1)c1cccc2c1C(=O)c1ccc(N3CCC(Cc4ccccc4)CC3)cc1S2(=O)=O,–,18.4 µM (active)
O=C(NC(=S)N1CCc2ccccc21)c1ccco1,-3.14% (inactive),–
Cc1ccccc1NC(=O)c1sc2nc3c(c(-c4ccco4)c2c1N)CCC3,-29.3% [at 36.9 µM] (inactive),–
CCN1CCc2c(sc(NC(=O)c3ccc(S(=O)(=O)N(CC)c4ccccc4)cc3)c2C(N)=O)C1,–,12.5 µM (active)
N#C/C=C/N1CCN(C(=O)c2ccco2)CC1,15% [at 36.9 µM] (inactive),–
Cc1ccc2c(c1)C=CC(C#N)N2C(=O)c1ccccc1 (stereo unspecified),–,4.98 µM (active)
CN(C)S(=O)(=O)c1ccc(N2CCCC2)c(C(=O)N2CCN(S(=O)(=O)c3ccc(F)c(F)c3)CC2)c1,7.98% [at 36.9 µM] (inactive),–
COc1cc(OC)c(/C=C/c2ccc3ccccc3[n+]2C)c(OC)c1,–,11.6 µM (active)
CC1=C(n2nnc3ccccc32)C(c2ccccc2)C(C#N)=C(N)O1 (stereo unspecified),-24.2% (inactive),–
CCc1ccc(C(=O)NC(=S)Nc2ccc(N3CCOCC3)cc2)cc1,3.84% (inactive),–
C=CCN1C(=O)/C(=C/c2ccc(O)c(OC)c2)S/C1=N/c1nccs1,46.6% (inactive),–

SMILES,"activity, negative = inhibitor",Potency
O=C(O)c1cc(-c2ccc(/C=C3/SC(=S)N(Cc4ccccc4)C3=O)o2)ccc1Cl,–,14.6 µM (active)
COc1ccc(NC(=O)CN2C(=O)C3(SCC(=O)N3c3ccccc3)c3ccccc32)cc1Cl (stereo unspecified),0.792% (inactive),–
Cc1nonc1NC(=O)CSc1nc2c(C)cccc2cc1C#N,–,16.4 µM (active)
Cc1cc(C)c(N2C(=O)CC(Sc3ccccc3N)C2=O)c(C)c1 (stereo unspecified),–,15.8 µM (active)
COc1cc(C2c3cc4c(cc3C(OC3OC5COC(c6cccs6)OC5C(O)C3O)C3COC(=O)C23)OCO4)cc(OC)c1O (stereo unspecified),–,11.2 µM (active)
O=C(O)c1ccccc1/C=N/Nc1ccc(S(=O)(=O)N2CCOCC2)cc1[N+](=O)[O-],-5.64% [at 36.9 µM] (inactive),–
O=C(c1ccccc1)C1C(=O)c2ccccc2C1=O,11.3% (inactive),–
O=[N+]([O-])c1cc(-c2nc(-c3ccccc3)no2)ccc1NCc1ccco1,–,13 µM (active)
CCc1ccc2nc(SCC(=O)N3CC(=O)Nc4ccccc43)c(C#N)cc2c1,–,14 µM (active)
CC1CC(C)(C)Nc2ccc(OC(=O)c3ccco3)cc21 (stereo unspecified),–,18.4 µM (active)
COC(=O)Nc1ccc(S(=O)(=O)N2CCCc3ccccc32)cc1,–,5.59 µM (active)
COc1cc2c(cc1OC)C(C)N(C(=O)c1cc(C)on1)CC2 (stereo unspecified),–,0.994 µM (active)
COc1ccc(S(=O)(=O)Nc2cccc3ccccc23)cc1,–,10.3 µM (active)
O=C1c2cccc3c(N4CCCCC4)ccc(c23)C(=O)N1CCO,–,17.7 µM (active)
CCN(CC)c1nc(C=Cc2ccc(N(C)C)cc2)c2nccnc2n1,–,0.58 µM (active)
CC(C)(C)C(=O)c1sc2nc(-c3cccs3)cc(C(F)(F)F)c2c1N,–,1.84 µM (active)
O=C(O)CCCN1C(=O)/C(=C\C(Cl)=C\c2ccccc2)SC1=S,–,7.04 µM (active)
CC(=O)Nc1ccc2c(c1)Cc1ccc(Cl)cc1-2,-0.691% (inactive),–
Cc1nnc(SCC(=O)NCc2ccccc2F)c2nn(-c3ccc(Cl)cc3)c(C)c12,–,14.6 µM (active)
O=C(O)c1ccccc1N/N=C/c1c(Sc2nnnn2-c2ccccc2)nc2ccccn2c1=O,31.2% [at 36.9 µM] (inactive),–
O=C1OC(/C(=C\Nc2cc(Cl)ccc2O)[N+](=O)[O-])c2ccccc21 (stereo unspecified),-22.5% [at 36.9 µM] (inactive),–

SMILES,"activity, negative = inhibitor",Potency
COc1cc2ccccc2cc1C(=O)N/N=C/c1cccs1,–,1.77 µM (active)
CCOC(=O)c1c(NC(=O)c2ccc(S(=O)(=O)N3CCC(C)CC3)cc2)sc2c1CCN(C)C2,–,18.4 µM (active)
COc1ccc(/C=N/NC(=O)c2ccccc2Cl)cc1CSc1nc2ccccc2s1,–,4.44 µM (active)
Cc1ccc(Cc2c(C3CCCCC3)nc3ccc(C)cn23)cc1,-21.2% [at 36.9 µM] (inactive),–
CC(C)NC(=S)N/N=C/c1sc(N2CCCCC2)nc1-c1cccs1,-29.2% (inactive),–
CCOC(=O)c1c(NC(=O)CSc2nc3ccc(OC)cc3[nH]2)sc2c1CC(C)(C)NC2(C)C,-11.3% (inactive),–
COc1cccc(NC(=O)c2oc3ccc(S(=O)(=O)N4CCC5(CC4)OCCO5)cc3c2C)c1,–,13 µM (active)
CCn1c(SCC(=O)c2c[nH]c3ccccc23)nnc1-c1cccs1,–,18.4 µM (active)
CCOc1cc(S(=O)(=O)NCc2ccc(OC)cc2)c(OCC)cc1-n1cnnn1,–,12.5 µM (active)
COc1ccc(OC)c(NC(=O)c2cc(-c3cc(C)cc(C)c3O)n[nH]2)c1,-0.959% (inactive),–
C=C(C)CNC(=S)N/N=C1\CCCCc2ccccc21,2.63% (inactive),–
Cc1ccc(-c2cn3nc(-c4ccccc4)c(-c4ccccc4)nc3n2)cc1,–,18.4 µM (active)
COc1ccc(Nc2nc3cc(C)ccc3cc2C#N)c(OC)c1,–,1.58 µM (active)
CC(=O)c1c(C)[nH]c(C(=O)Nc2ccc(Cl)cc2F)c1C,-0.176% (inactive),–
CCC(=O)OCc1cnc(C)c2oc(=O)c(C(=O)Nc3ccccc3C(F)(F)F)cc12,-17.4% (inactive),–
O=C1[C@@H]2[C@@H](CN3CN(c4ccccc4)N=C(c4ccccc4)[C@@]23c2ccccc2)C(=O)N1c1ccccc1,15.5% (inactive),–
COc1cc2c(c(OC)c1OC)-c1ccc(N(C)CC(OC)OC)c(=O)cc1[C@@H](NC(C)=O)CC2,–,1.12 µM (active)
CCn1cc(/C=C/c2cc[n+](C)cc2)c2ccccc21,–,0.0498 µM (active)
CC[N+](C)(C)c1ccc(/C=C/c2ccncc2)cc1,–,20.6 µM (active)
